Consider eight molecules from PubChem BioAssay (NCI).

Compounds without any hit were thinned out: in the full panel of roughly 83,000, 20% have a hit.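 Single-concentration screen, 48 h exposure, 96-well plates. Endpoint: percent growth. Below 10 = active.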 Values without a mark were called inactive. Calls of active or inactive are those of the source.

Test systems include SK-MEL-2 melanoma; EKVX NSCLC; SN12C renal; UO-31 renal; TK-10 renal; ACHN renal; CAKI-1 renal; A498 renal; CCRF-CEM leukemia; MOLT-4 leukemia; SR leukemia; RPMI-8226 leukemia; OVCAR-8 ovarian; OVCAR-5 ovarian; OVCAR-4 ovarian; SK-OV-3 ovarian; IGROV1 ovarian; OVCAR-3 ovarian; HS 578T breast; NCI/ADR-RES ovarian.
What all share (test): NCI-60 one-dose screen, 48 h (100 = growth as untreated, 0 = no growth, -100 = all killed)
Conditions in all cases: 10 µM unless noted

`CS(=O)(=O)c1ccc(-c2cnc3ccc(-c4cccc(S(C)(=O)=O)c4)nn23)cc1`: the growth in the assay on SK-MEL-2 melanoma is 48.3%; in the assay with EKVX NSCLC, 67.5%; with SN12C renal it was 46.8%; in the assay on UO-31 renal, 24.2%; in the assay on TK-10 renal, 40%; in the assay on ACHN renal, 22.4%. Also, the growth with CAKI-1 renal was 23.2%; with A498 renal, -15.6% (active); with CCRF-CEM leukemia, 18.4%; in the assay on MOLT-4 leukemia it was 0.943% (active); in the assay on SR leukemia, 21.1%; in the assay with RPMI-8226 leukemia, 18.8%. The growth with OVCAR-8 ovarian is 53.1%; in the assay with OVCAR-5 ovarian, 44.2%; with OVCAR-4 ovarian, 72.8%; in the assay on SK-OV-3 ovarian, 43.4%; in the assay with IGROV1 ovarian it was 14%; with OVCAR-3 ovarian, 33.3%. In addition, the growth was 10% in the assay on HS 578T breast and 80.9% in the assay with NCI/ADR-RES ovarian.

On to `COC(=O)[C@@H]1CC[C@]2(C)[C@H](CC[C@@H]3O[C@@]32C)[C@@]1(C)CC(=O)c1ccoc1`, for which the growth in the assay on SK-MEL-2 melanoma is 78.2%; in the assay with EKVX NSCLC, 105%; with SN12C renal, 92.7%; in the assay on UO-31 renal it was 97%; with TK-10 renal, 84%; in the assay on ACHN renal, 105%. The growth in the assay with CAKI-1 renal is 106%; in the assay on A498 renal it was 88.6%; in the assay on CCRF-CEM leukemia, 102%; in the assay on MOLT-4 leukemia, 94.8%; with SR leukemia it was 86.6%; with RPMI-8226 leukemia it was 91.2%. Besides, the growth was 102% in the assay on OVCAR-8 ovarian; 109% with OVCAR-5 ovarian; 127% in the assay with OVCAR-4 ovarian; 103% in the assay with SK-OV-3 ovarian; 105% in the assay with IGROV1 ovarian; 105% in the assay on OVCAR-3 ovarian. For the same molecule, the results for the growth with HS 578T breast and with NCI/ADR-RES ovarian were 88.2% and 103%, respectively.

`COc1cc2c(c(OC)c1OC)-c1ccc(N=NC(N)=S)c(=O)cc1[C@@H](NC(C)=O)CC2`: the growth in the assay with SK-MEL-2 melanoma is -10.1% (active); in the assay with EKVX NSCLC it was 52.4%; in the assay on SN12C renal, 37%; in the assay with UO-31 renal, 60.9%; with TK-10 renal it was 19%; in the assay with ACHN renal, 65.8%. Moreover, the growth was 64.4% in the assay with CAKI-1 renal; -10.9% (active) with A498 renal; 15% with CCRF-CEM leukemia; 20% in the assay with MOLT-4 leukemia; 15% in the assay on SR leukemia; 30.8% in the assay with RPMI-8226 leukemia. Moreover, the growth with OVCAR-8 ovarian was 1.13% (active); in the assay with OVCAR-5 ovarian, 48.5%; in the assay on OVCAR-4 ovarian it was 33.5%; with SK-OV-3 ovarian, 12.1%; with IGROV1 ovarian, 5.37% (active); in the assay with OVCAR-3 ovarian, -52.2% (active). Besides, the figures for the growth in the assay on HS 578T breast and with NCI/ADR-RES ovarian were 24.2% and 82.1%, respectively.

As for `Cc1cc(=O)oc2cc(Oc3nc(-c4cccs4)cn4c(-c5cccs5)cnc34)ccc12`, the growth in the assay with SK-MEL-2 melanoma was 69%; with EKVX NSCLC, 64%; in the assay on SN12C renal, 73.8%; with UO-31 renal, 60.3%; with TK-10 renal it was 53.9%; with ACHN renal, 57.3%. For the same molecule, the growth is 67.8% in the assay with CAKI-1 renal; 64.4% with A498 renal; 94.6% in the assay with CCRF-CEM leukemia; 78.7% with MOLT-4 leukemia; 45.6% in the assay with SR leukemia; 70.3% with RPMI-8226 leukemia. Further, the growth in the assay on OVCAR-8 ovarian was 52.5%; in the assay on OVCAR-5 ovarian, 93.8%; with OVCAR-4 ovarian, 54.1%; with SK-OV-3 ovarian, 90.6%; with IGROV1 ovarian it was 79.2%; with OVCAR-3 ovarian, 68%. The figures for the growth in the assay on HS 578T breast and with NCI/ADR-RES ovarian were 67.6% and 53.4%, respectively.

With `CN1CCN(Cc2ccc(NC(=O)c3[nH]ncc3Nc3ccnc4ccsc34)cc2)CC1`, the growth is 64.9% in the assay with SK-MEL-2 melanoma; 41.1% with EKVX NSCLC; 21.3% in the assay on SN12C renal; 44.5% in the assay with UO-31 renal; 58.6% with TK-10 renal; 13.5% with ACHN renal. In addition, the growth was 59.3% in the assay with CAKI-1 renal; 17% in the assay on A498 renal; 11% with CCRF-CEM leukemia; 2.39% (active) with MOLT-4 leukemia; -12.5% (active) with SR leukemia; 19.2% in the assay on RPMI-8226 leukemia. For the same molecule, the growth in the assay with OVCAR-8 ovarian was 21.5%; in the assay with OVCAR-5 ovarian, 18.1%; in the assay with OVCAR-4 ovarian it was 12.5%; in the assay with SK-OV-3 ovarian, 34.7%; with IGROV1 ovarian, 24.2%; with OVCAR-3 ovarian it was 22.6%. The growth in the assay with HS 578T breast was 54.6%; in the assay on NCI/ADR-RES ovarian, 93.5%.

In the case of `CC[C@@H](C)OC(=O)c1nn(C(C)=O)c2ccccc12`, the growth is 107% in the assay on SK-MEL-2 melanoma; 101% with EKVX NSCLC; 102% in the assay on SN12C renal; 92.9% in the assay with UO-31 renal; 105% with TK-10 renal; 108% with ACHN renal. Further, the growth in the assay on CAKI-1 renal was 97.8%; with A498 renal, 99.2%; in the assay on CCRF-CEM leukemia, 103%; in the assay on MOLT-4 leukemia it was 123%; in the assay on SR leukemia, 110%; with RPMI-8226 leukemia, 107%. For the same molecule, the growth with OVCAR-8 ovarian is 92.7%; in the assay on OVCAR-5 ovarian it was 101%; in the assay with OVCAR-4 ovarian it was 103%; with SK-OV-3 ovarian, 114%; with IGROV1 ovarian, 110%; in the assay with OVCAR-3 ovarian, 112%. In addition, the growth in the assay with HS 578T breast was 106%; in the assay with NCI/ADR-RES ovarian, 94.2%.

On to `CCCCCCCCCCCCCC1=NCCN1CCO`, for which the growth was 114% in the assay on SK-MEL-2 melanoma; 112% in the assay on EKVX NSCLC; 69.2% in the assay with SN12C renal; 54.5% with UO-31 renal; 123% in the assay on TK-10 renal; 78.1% in the assay on ACHN renal. Besides, the growth with CAKI-1 renal was 90.7%; with A498 renal it was 108%; with CCRF-CEM leukemia, 7.19% (active); with MOLT-4 leukemia, -1.68% (active); in the assay with SR leukemia, -4.54% (active); in the assay on RPMI-8226 leukemia it was 21%. Besides, the growth with OVCAR-8 ovarian was 52.6%; in the assay with OVCAR-5 ovarian it was 79.1%; in the assay with OVCAR-4 ovarian, 169%; with SK-OV-3 ovarian, 107%; in the assay on IGROV1 ovarian, 13.3%; in the assay on OVCAR-3 ovarian it was 164%. For the same molecule, the growth is 37.9% with HS 578T breast and 84.5% in the assay with NCI/ADR-RES ovarian.

Take `CC(=O)O[C@H]1CC[C@]2(C)[C@H]3CC[C@@H]4[C@H]5[C@H](C(C)C)CC[C@]5(C(=O)OCC(CO)(CO)N=C(N)N)CC[C@@]4(C)[C@]3(C)CC[C@H]2C1(C)C`: the growth was 102% in the assay with SK-MEL-2 melanoma; 88.7% with EKVX NSCLC; 13.7% in the assay with SN12C renal; 55.1% with UO-31 renal; 88% in the assay with TK-10 renal; 83.4% with ACHN renal. For the same molecule, the growth with CAKI-1 renal is 81.1%; in the assay on A498 renal, 113%; in the assay with CCRF-CEM leukemia, 11.3%; in the assay with MOLT-4 leukemia, 0.198% (active); with SR leukemia it was -13.6% (active); with RPMI-8226 leukemia, 4.55% (active). In addition, the growth with OVCAR-8 ovarian is -31.9% (active); in the assay with OVCAR-5 ovarian it was 99.1%; in the assay with OVCAR-4 ovarian it was 87.9%; in the assay with SK-OV-3 ovarian, 91.2%; in the assay on IGROV1 ovarian, 24.3%; in the assay on OVCAR-3 ovarian, 18.9%. Moreover, the growth in the assay on HS 578T breast was 93.7%; in the assay with NCI/ADR-RES ovarian, 76.8%.
